# Measurements: the supplement of paper PMC12632987
# Whole data set: some 4,500 sequences, median “median log2 fold change of GCK-ALFA target abundance (FLAG IP / Myc IP barcode read proportion)” near 0.078, cut for the lowest 2% near -0.6. This excerpt belongs to a sample that is enriched for the lowest values.
# B1: GBRAP_139_3718 (protein)
# chain: SAAEEKIEKAKEIVEKYKDDLEKLAKELAKLISEVDGETALEIVRAAAEELKDWSWEEWEEFIELLEKELKELGFDEDDVLAIKGEFEAVMAKHLMAKEA
# B2: GBRAP_117_2578 (protein)
# chain: MEEREEVKRRLRETVREAGKRLEESKSLSPEERRKVEEEVRERIAEAVREALEVLSREEVLDIVEEELLEFDAETYFKIMSFVEEAIEEIREEEEREREE
# B3: GBRAP_11_2868 (protein)
# chain: KKEKLEELAKLVKEAIEKLEKLLKEGVDNEELRKEIKKLLKEALKLAEKYASPAVAELLKIALEDLEKAEEDPENAKEYVERALAALRVAHGDLLLEIDE
# B4: GBRAP_172_4999 (protein)
# chain: GTTLLKLNLLGLSKEEAVETAVKAVKETIEKTGNNLVVAVIADDEETVEAVEKAIKKVAKEKGVKVEVVGEAYRSEEDERRVLAAAEAEKINLEYEEEEK
# B5: GBRAP_11_2687 (protein)
# chain: KKEKLEEGAKLAEELAKLIEELLKEGVDNEKLLKELEKKLKELEKLTKEYADKASQKLTEDIKETWEEMLKDPEKAEEYAKEMLAGARVLAGDYLLEIEE
# B6: GBRAP_160_4409 (protein)
# chain: SEELKKTAERILEAVKEELELLLELGEIDPEAAAGLLEGTILLEVFEDDSLTEEQEEKLEELAEELAEELRKRLEEEGKMTEEIKEELLKLAKEGLEKII
# B7: GBRAP_160_4408 (protein)
# chain: SEELEETAERILEAVEDELELLLELGEVDPEAAAGLLEGTILLEAFEDDSLTEEQEEEIEELAEELAERLERLLKEEGRMTEEIVEELLEEAEEGLEEII
# B8: GBRAP_160_4407 (protein)
# chain: SEALKETAERILEAVKDELDLLLELGKIDPKAAAGLLEGTVLLEMFEDDSLTEEQEEKLEELAERLAERLEKLLKEEGEMTEEIRKELLEEAKRGLEEII
# B9: GBRAP_14_3807 (protein)
# chain: MEEKKKAITDNTDELKEIVTEILKDAPQEVRDAVLAAIEDFRKTVIENNLNPDEIAELGDELVKKVEEITKDLPADVRARVLAAVRVHTGEIILEVEELE
# B10: GBRAP_95_7033 (protein)
# chain: EDDKLALESAIEVAVAAAELGDDDAAARALREALELLKKAGKVELDEELLKEAIDVIERVGVKKLPREDVLELLELLLEAAETEEVKELAEKAIERVKKR
# B11: GBRAP_160_4426 (protein)
# chain: SAKLEKAKKLITEIVEETAEMMEGESAEERIVLVRVAEGEILLELEELGLLTDEIEAVIDETFAAIAAHIAAHPDISQEELRALLKAAEEKIKKQLEKEA
# B12: GBRAP_52_6047 (protein)
# chain: SEEEIRRLAREAYEAMLAGDEERARALLREIFATKDEEKLEVFLETMVELAREARPEEHDAVARLVELAEEVGREAGIPEEFLDDFEARVFAAMYEAEQR
# B13: GBRAP_11_2845 (protein)
# chain: KKEKLKEIAEQADKVIALLDELIAAGTDDEELWKKLEEQLKKLQELVEKYLDESEKELAKLAKEELEEAKADPANAEQHLNNAKAFVSTLQGLVLLEIEE
# B14: GBRAP_125_3027 (protein)
# chain: SMEETAANLAKIARALGFSEGDVAELVANALAHGIKGAMIALALALGDEELADLLERLTEEEVARVVAEAAAEIEANPDLTPEEVKALLLELARRAVAES
# B15: GBRAP_35_5514 (protein)
# chain: STDDTIAEMLESYIEDLTLAVPELDPETLHTLTLGAAEMARELIEDNKNNKEIVKRIKESLERLLEALEARGLDDPLLREAAERVREVIEYAEEVLKEIE
# B16: GBRAP_150_3890 (protein)
# chain: SLEELLTIADTALDILELDIESGGKTIDQTLKVVQALVDEAKNFSPELQKLAEEALKKVEEAKKLKEEGGDQKEIDKLLKEAKKKLEELIKLLEKKIKEK
# B17: GBRAP_83_6961 (protein)
# chain: MIVVAASERPESIRSSIEAAIDLHKNEGKEVEIELFVTRENAPAALEGLKKAIDAGVEAEITLVTREEDREAAEALAAELKAYAAAKGRNTTVTVEVLPA
# B18: GBRAP_184_5320 (protein)
# chain: KVIHKVIEVETEEEAIEKLEEVKKEAKETGEKYLVVVEIKNATEKKIEAIAEKIKEMKEEGLPIEVIVELLDEVDEELTDFAVEKMEEAGAKVVISLKDE
# B19: GBRAP_160_4155 (protein)
# chain: SEELKKLIKEIKELADEAIKMMEGETPEQAKTIARVTLGDILLLVEENPAVSEEAEDKIGAIADATEATLKANPDLTVEEVKALVKEARDKVVAILEEEA
# B20: GBRAP_160_4153 (protein)
# chain: SEEIEKLIKEINEIADEAIKMMEGETPEQAKTIARVALGEMLLLVEENEAVSEETEDKIGEVVDATEATLKANPNLTVEEVKALLNEARDKIVKILKEES
# B21: GBRAP_128_3366 (protein)
# chain: LDEALLAEIRALVERMITSSVEETAALTREIVARIGTLSLAEQEAAVEIILAALPKLTKEKLEVVADTIRAAAPELDPETQRLLAEVEVEALNLAEELEE
# B22: GBRAP_53_6391 (protein)
# chain: GEERLEELIEELNRLIEELKTADPETAIKLAREAVELLLELAELGLPEEELVELVRRFAEAARPKPELEPVLVELAKRLAALGREEAAAEVAEALVEELE
# B23: GBRAP_35_5625 (protein)
# chain: NTNKEIAEATVAVMEDTLLAVDEVPAETFIDTAIKVAKAGIEVAKELKDDKENAKKILEAVKELLEAALKKAEETGAPEEKIKELKELLKEVEELEKKLK
# B24: GBRAP_43_5791 (protein)
# chain: MEEIVEGALDFARTALETPEITDETKARIVVDAVDFAADEGLLTEEELEELLRLLAESVSLEVAERALEEILKRLKELGAPQSLIDVVEKALEEVKKRRA
# B25: GBRAP_160_3991 (protein)
# chain: SEEIEKLKEEFKKLFDEMLELAEGESPEERLAVVRVMMGEVILLAEESGVVSDEAEEEIAKIMDELVATVEANPDMSMEELKALVEEALKKIFEVIDKYS
# B26: GBRAP_52_5980 (protein)
# chain: AEAEARALAEELLALMLAGDREGARALIREIVATKSEAFLELVFAALAELARTATPEERDAIVELALLLEDEALEGGFDEAVVDAGVARVAAAAVAAAAA
# B27: GBRAP_14_3765 (protein)
# chain: MEEVEKIIDETGKEIAALLAELVPEKAEEFKEAIDEVRKETIARIKETGDALAAAEEGERRLAERIAEITADLPEERRAEALAVVRVLFGQAILEIDEAL
# B28: GBRAP_184_5033 (protein)
# chain: KVLEKEIKAKNKEELEEKLKKLAEEVKGSKADLIVLLDIENPTKEKVKLAIEGLGAIKKAGYVSSVTIGFENELSEELTDVALETADKEGVKVVLPISDE
# B29: GBRAP_42_5723 (protein)
# chain: MYLVNLEVVVATREELERAIAIWRERNARYRKEKGIIIRLTIAAPEEAAELAAEAEAESAELAKEADKELDWVVVAASADEVGDAIDIAVDLALEERKEE
# Target: GABARAP, O95166
# Experiment: median log2 fold change of GCK-ALFA target abundance (FLAG IP / Myc IP barcode read proportion) (log2 ratio); each designed protein is fused to an ALFA-tag nanobody in HEK293 cells to bring the named protein to FLAG-tagged glucokinase (GCK); Myc marks an untargeted standard; higher = target protein stabilised (more abundant)
# Settings: target protein: 3xFLAG-MCP-GCK-ALFA reporter; HEK293 landing pad (RPLP)
# Outline: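 Sequencing of reverse-transcribed, amplified circular RNA barcodes from anti-FLAG and anti-Myc immunoprecipitates provided the readout for an ALFA-nanobody-fused binder library recombined into HEK293 landing-pad cells. Those cells were induced with 2 μg mL^−1 doxycycline, transfected with a plasmid expressing a FLAG-tagged target and a Myc-tagged standard, and lysed after 48 h. Target abundance is the per-binder median log2 ratio of FLAG to Myc barcode read proportions. Only barcodes at a proportion of ≥10^−7 in both replicates and binders with ≥3 barcodes per replicate were kept, with a 10^−6 pseudocount added before the two replicates were pooled.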
# Sequence of GABARAP, O95166 (O95166 whole entry, the tested form may be a part): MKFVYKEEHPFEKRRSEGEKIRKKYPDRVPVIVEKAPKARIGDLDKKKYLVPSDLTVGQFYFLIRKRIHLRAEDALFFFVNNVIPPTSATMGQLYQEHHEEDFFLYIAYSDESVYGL
row,Binder,median log2 fold change
1,B1,0.0839
2,B2,0.274
3,B3,0.0406
4,B4,0.15
5,B5,0.232
6,B6,-0.32
7,B7,-0.872
8,B8,-0.289
9,B9,0.206
10,B10,0.148
11,B11,-0.243
12,B12,0.204
13,B13,0.0872
14,B14,0.134
15,B15,-0.908
16,B16,0.232
17,B17,0.189
18,B18,0.193
19,B19,-0.546
20,B20,-0.642
21,B21,0.309
22,B22,0.2
23,B23,-0.0947
24,B24,-0.0499
25,B25,-0.567
26,B26,-0.762
27,B27,0.0613
28,B28,-0.000909
29,B29,0.104
